The values below come from ChEMBL document CHEMBL3988442, “University of Dundee, Small-Polar-MMV Screening Library” (2021).

For part of these data: Entries with a potency or affinity are not part of this list.

Holding throughout (parameters): scale not given: direction of the effect not stated beside the values
In experiment [1] the target is Protein translocase subunit SecA (Escherichia coli (strain K12)) (UniProt P10408). Description: Assay to Identify E. coli SecA ATPase Inhibitors. It counts as functional. The note with it: 30 µM.
Chain of Protein translocase subunit SecA (Escherichia coli (strain K12)) (P10408 whole entry): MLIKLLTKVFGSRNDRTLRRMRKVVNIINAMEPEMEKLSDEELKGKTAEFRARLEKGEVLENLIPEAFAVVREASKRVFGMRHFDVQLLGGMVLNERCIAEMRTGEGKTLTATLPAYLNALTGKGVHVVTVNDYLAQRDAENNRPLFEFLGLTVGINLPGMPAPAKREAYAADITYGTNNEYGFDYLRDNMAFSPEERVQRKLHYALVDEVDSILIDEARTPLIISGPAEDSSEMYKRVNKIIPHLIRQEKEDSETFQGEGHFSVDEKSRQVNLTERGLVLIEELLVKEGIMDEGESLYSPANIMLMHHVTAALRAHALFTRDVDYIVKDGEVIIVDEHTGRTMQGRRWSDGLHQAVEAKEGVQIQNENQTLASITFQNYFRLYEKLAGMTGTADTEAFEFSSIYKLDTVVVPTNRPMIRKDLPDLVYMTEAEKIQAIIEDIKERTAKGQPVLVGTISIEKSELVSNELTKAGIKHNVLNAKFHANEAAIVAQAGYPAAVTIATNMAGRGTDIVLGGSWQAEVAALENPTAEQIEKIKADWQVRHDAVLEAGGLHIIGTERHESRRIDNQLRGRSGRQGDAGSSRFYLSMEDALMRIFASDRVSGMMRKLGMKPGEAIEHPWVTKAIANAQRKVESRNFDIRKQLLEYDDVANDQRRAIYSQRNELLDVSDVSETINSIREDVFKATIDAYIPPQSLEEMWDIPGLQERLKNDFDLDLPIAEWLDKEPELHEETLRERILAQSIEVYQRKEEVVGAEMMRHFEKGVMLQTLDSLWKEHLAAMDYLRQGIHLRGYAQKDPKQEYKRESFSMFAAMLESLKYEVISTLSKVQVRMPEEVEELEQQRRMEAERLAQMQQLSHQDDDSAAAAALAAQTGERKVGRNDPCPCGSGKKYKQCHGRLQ
The target in experiment [2] is T1, Ubiquitin-activating enzyme e1, putative (Leishmania donovani (strain BPK282A1)) (UniProt E9BSI1).
T1 sequence (whole entry): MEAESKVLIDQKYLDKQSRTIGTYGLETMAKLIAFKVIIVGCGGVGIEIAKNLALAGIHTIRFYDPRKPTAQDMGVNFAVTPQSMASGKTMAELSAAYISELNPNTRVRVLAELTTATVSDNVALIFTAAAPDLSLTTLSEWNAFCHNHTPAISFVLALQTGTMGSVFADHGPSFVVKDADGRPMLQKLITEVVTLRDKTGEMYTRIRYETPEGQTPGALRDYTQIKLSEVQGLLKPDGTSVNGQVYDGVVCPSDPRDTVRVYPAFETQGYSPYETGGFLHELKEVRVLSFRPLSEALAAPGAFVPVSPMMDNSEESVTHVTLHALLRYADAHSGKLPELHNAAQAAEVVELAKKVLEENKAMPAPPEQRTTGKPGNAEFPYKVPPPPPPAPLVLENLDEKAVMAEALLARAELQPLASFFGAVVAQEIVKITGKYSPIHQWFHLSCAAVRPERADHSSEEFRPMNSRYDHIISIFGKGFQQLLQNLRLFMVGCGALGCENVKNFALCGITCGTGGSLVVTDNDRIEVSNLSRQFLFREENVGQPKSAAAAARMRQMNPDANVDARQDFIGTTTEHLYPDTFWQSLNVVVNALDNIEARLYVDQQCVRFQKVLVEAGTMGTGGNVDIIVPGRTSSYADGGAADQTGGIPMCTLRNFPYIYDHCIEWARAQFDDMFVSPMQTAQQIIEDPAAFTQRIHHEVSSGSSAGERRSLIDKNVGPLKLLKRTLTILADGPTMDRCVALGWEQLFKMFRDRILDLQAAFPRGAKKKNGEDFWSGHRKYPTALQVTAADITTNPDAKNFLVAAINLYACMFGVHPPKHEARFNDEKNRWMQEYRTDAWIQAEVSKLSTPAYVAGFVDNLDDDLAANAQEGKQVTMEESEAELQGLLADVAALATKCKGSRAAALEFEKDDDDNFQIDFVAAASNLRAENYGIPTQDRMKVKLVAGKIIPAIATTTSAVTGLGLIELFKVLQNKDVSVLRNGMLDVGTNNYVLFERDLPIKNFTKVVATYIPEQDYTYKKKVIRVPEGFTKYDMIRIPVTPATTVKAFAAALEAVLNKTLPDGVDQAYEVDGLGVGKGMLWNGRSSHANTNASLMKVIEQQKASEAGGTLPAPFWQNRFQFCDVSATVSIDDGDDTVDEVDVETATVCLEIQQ
Description: Leishmania donovani Ubiquitin Activating Enzyme (LdE1). It counts as functional. Particulars: 30 µM.

Experiment [3] concerns the target Sialic acid-binding Ig-like lectin 9 (Homo sapiens) (UniProt Q9Y336). Description: Hs-Siglec9 ALPHAscreen SOP 20170721. The note with it: 10 µM. (In general: Alpha assays give light when donor and acceptor beads are brought close together.)
The test system of the next experiment is Trypanosoma cruzi. Description: Trypanosoma cruzi phosphomannomutase and mannose-1-phosphate guanylyltransferase assay. It counts as functional. Particulars: 10 µM.
In experiment [4] the target is T2, Arginase-2, mitochondrial (Homo sapiens) (UniProt P78540).
T2 sequence (whole entry): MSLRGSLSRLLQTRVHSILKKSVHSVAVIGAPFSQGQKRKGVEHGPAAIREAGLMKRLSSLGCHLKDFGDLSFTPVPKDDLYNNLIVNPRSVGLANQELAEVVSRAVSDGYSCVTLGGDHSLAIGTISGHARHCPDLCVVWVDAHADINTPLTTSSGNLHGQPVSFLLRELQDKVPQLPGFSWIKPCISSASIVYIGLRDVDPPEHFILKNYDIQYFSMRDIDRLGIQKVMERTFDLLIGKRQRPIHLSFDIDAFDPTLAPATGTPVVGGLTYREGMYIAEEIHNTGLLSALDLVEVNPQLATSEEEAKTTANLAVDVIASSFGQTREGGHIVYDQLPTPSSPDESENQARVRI
Description: in vitro enzyme assay to detect the production of urea directly proportional to the activity of Arginase II. Note: in the data most compounds retested in dose-response had high values. It counts as functional. Particulars: 33.3 µM.

Experiment [5] concerns the target T3, Proteasome subunit beta (Trypanosoma cruzi) (UniProt O96673).
T3 sequence (whole entry): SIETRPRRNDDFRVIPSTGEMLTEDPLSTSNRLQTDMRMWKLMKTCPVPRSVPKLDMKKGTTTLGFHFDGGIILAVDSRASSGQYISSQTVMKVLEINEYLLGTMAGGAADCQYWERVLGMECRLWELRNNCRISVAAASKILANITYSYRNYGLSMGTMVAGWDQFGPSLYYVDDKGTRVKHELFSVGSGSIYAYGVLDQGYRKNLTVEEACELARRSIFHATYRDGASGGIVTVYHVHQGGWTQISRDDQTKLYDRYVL
Description: Trypanosoma cruzi proteasome chymotrypsin-like activity (TcProtChymo) assay. Note: in the data most compounds retested in dose-response had high values. Type of experiment: functional. Particulars: 9.37 µM.

The next experiment is filed under the species Homo sapiens. Description: To identify inhibition of the IFN signalling (Jak-Stat) pathway via expression of an eGFP reporter gene under the control of an IFN-stimulated response element (ISRE) containing MxA promoter. Type of experiment: functional. Particulars: 30 µM. Background: Reporter assays use an easily measured gene product as a stand-in for the process of interest.

For experiment [6], the target named is T4, Tyrosyl-tRNA synthetase, putative (Trypanosoma cruzi (strain CL Brener)) (UniProt Q4DSP6).
T4 sequence (whole entry): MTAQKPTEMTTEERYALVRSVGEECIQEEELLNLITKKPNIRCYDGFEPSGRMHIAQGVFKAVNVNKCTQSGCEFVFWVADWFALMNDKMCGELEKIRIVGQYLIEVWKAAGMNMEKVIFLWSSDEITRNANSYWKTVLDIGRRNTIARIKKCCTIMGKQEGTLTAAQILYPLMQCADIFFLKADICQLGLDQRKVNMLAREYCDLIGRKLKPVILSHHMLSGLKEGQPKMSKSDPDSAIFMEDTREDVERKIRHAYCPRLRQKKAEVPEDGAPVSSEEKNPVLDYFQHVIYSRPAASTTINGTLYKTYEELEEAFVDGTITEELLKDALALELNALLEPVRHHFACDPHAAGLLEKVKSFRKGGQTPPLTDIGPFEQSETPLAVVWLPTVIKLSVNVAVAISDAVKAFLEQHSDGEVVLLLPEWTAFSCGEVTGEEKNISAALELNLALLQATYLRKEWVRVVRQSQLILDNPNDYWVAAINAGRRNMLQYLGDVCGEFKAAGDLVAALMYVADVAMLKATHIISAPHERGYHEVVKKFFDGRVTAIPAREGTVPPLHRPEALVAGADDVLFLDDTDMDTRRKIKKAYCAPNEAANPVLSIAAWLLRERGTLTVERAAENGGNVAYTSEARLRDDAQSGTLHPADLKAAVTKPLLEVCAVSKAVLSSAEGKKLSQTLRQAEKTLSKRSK
Description: Trypanosoma cruzi tyrosyl tRNA synthetase (TcYRS) _High Tyrosine SOP. Note: in the data most compounds retested in dose-response had high values. Type of experiment: functional. The note with it: 30 µM.

The target of experiment [7] is T4, Tyrosyl-tRNA synthetase, putative (Trypanosoma cruzi (strain CL Brener)). Description: Trypanosoma cruzi tyrosyl tRNA synthetase (TcYRS) SOP. The note with it: 30 µM. It counts as functional.
In experiment [8] the target is Chromo domain-containing protein 1 (Saccharomyces cerevisiae (strain ATCC 204508 / S288c) (Baker's yeast)) (UniProt P32657). Description: ScCHD-1 Enzyme Inhibition Assay. Note: in the data most compounds retested in dose-response had high values. It counts as functional. Particulars: 30 µM.
Chain of Chromo domain-containing protein 1 (Saccharomyces cerevisiae (strain ATCC 204508 / S288c) (Baker's yeast)) (P32657 whole entry, the tested form may be a part): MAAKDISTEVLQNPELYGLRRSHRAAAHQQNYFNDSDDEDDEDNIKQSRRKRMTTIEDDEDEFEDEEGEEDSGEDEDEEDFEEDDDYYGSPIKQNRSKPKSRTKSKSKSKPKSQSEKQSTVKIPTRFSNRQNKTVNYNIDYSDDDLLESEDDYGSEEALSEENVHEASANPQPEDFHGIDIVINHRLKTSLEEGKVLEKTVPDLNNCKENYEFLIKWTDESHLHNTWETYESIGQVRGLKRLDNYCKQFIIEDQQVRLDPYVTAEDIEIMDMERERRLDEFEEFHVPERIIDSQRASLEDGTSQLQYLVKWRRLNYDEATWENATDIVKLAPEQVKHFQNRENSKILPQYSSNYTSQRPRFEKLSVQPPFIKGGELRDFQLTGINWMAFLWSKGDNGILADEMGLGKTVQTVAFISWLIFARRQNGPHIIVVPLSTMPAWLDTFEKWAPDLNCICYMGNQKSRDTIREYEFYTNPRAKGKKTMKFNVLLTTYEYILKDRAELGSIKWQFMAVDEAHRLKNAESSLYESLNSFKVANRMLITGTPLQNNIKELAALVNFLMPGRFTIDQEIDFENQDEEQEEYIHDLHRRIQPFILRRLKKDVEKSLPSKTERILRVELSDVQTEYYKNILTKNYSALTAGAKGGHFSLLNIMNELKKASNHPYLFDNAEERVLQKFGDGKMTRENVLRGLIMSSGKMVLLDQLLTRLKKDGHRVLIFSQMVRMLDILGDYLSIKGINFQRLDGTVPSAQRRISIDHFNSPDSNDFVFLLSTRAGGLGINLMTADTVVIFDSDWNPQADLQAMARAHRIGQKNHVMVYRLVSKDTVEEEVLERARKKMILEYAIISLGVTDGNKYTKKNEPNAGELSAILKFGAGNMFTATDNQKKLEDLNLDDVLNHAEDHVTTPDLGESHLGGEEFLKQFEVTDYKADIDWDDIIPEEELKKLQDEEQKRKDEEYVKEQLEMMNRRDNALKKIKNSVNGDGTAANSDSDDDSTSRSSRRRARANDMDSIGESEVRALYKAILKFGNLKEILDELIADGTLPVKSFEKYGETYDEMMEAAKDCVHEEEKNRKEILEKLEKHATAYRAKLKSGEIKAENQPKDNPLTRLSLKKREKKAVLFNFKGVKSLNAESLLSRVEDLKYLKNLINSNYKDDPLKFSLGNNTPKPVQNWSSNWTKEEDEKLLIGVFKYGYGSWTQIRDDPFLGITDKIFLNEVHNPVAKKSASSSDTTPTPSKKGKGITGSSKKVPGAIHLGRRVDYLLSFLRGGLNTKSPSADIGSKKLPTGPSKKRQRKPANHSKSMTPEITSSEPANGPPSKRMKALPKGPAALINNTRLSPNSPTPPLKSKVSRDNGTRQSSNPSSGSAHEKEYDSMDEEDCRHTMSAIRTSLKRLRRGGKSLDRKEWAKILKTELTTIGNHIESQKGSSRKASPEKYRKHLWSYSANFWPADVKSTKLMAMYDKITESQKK

Chain of Sialic acid-binding Ig-like lectin 9 (Homo sapiens) (Q9Y336 whole entry): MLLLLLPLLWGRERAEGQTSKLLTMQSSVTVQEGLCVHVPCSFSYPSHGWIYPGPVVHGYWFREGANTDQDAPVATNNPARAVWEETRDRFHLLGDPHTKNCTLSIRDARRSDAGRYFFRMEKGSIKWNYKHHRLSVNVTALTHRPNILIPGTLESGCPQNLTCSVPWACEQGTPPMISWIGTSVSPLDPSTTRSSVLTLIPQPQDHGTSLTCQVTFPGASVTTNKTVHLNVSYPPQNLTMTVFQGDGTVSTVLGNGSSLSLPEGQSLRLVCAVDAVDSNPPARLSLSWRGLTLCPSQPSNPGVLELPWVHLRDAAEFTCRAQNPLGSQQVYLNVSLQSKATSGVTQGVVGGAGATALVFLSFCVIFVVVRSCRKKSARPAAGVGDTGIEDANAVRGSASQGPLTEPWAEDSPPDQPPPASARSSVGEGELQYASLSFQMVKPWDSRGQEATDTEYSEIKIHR

In the case of `Cc1ccc(NC2CCN(C(=O)c3cccc4ncccc34)CC2)nn1`, the Percent Effect was -3.89% in [1]; 5.33% in experiment [2]; -2.08% in experiment [3]; -0.803% in the experiment on Trypanosoma cruzi; 3.99% in experiment [4]; -1.61% in experiment [5]. The Percent Effect is 9.09% in the experiment listed under Homo sapiens, 13.2% in experiment [6], 15.4% in experiment [7] and -8.9% in experiment [8].
For the compound `NC[C@H]1CC[C@H](C(NC(=O)c2ccccn2)c2ccccn2)CC1` (stereo not given in full), the Percent Effect in [1] is 0.0974%; in experiment [2] it was 14.7%; in [3], 1.2%; in the experiment with Trypanosoma cruzi, -1.58%; in experiment [4], 0.443%; in experiment [5], 15.6%. The Percent Effect in the experiment listed under Homo sapiens was 8.78%; in [6], 4.23%; in experiment [7], 22.5%; in experiment [8], -24.4%.
On to `COc1cccc(OC)c1C(=O)N1CCN(c2ccccc2F)CC1`, for which the Percent Effect is 0.59% in experiment [1]; 12% in [2]; 0.141% in experiment [3]; -4.34% in the experiment on Trypanosoma cruzi; -6.2% in [4]; 12.2% in [5]. For the same compound, the Percent Effect in the experiment listed under Homo sapiens was 46.4%; in experiment [6] it was 0%; in experiment [7], -5%; in experiment [8], -24.9%.
On to `Cc1csc(N2CCCN(C(=O)c3c(C)oc(C)c3C)CC2)n1`, for which the Percent Effect in experiment [1] is -7.12%; in [2], 18.7%; in experiment [3], 3.18%; in the experiment with Trypanosoma cruzi, 4.22%; in [4], -1.77%; in experiment [5], 20.1%. The Percent Effect in the experiment listed under Homo sapiens is 8.84%; in experiment [6] it was 7.89%; in experiment [7], 17.9%; in [8], -8.96%.
`Cn1ncc2c1NC(=O)CC2c1ccc(O)cc1` (stereo not given): the Percent Effect was -7.41% in experiment [1]; 0% in experiment [2]; -2.98% in [3]; -8.63% in the experiment with Trypanosoma cruzi; -6.64% in experiment [4]; 11.3% in [5]. For the same compound, the Percent Effect in the experiment filed under Homo sapiens is 30.7%; in experiment [6] it was 0.532%; in [7] it was 4.88%; in experiment [8], -4.05%.
With `FC(F)(F)Cn1ccnc1CN1CCCC1c1noc(C2CC2)n1` (stereo not given), the Percent Effect is 0.298% in [1]; 10.7% in experiment [2]; -5.86% in [3]; -3.01% in the experiment on Trypanosoma cruzi; -4.43% in experiment [4]; 15.7% in experiment [5]. The Percent Effect in the experiment listed under Homo sapiens is 16.6%; in [6] it was 4.74%; in [7], 15.4%; in [8] it was -9.44%.
Turning to `O=C(O)c1cc(S(=O)(=O)N2CCOc3ccccc32)ccc1F`, the Percent Effect in experiment [1] was -6.51%; in experiment [2] it was 10.3%; in [3], -10.2%; in the experiment with Trypanosoma cruzi, 5.54%; in experiment [4], -0.82%; in experiment [5], 10.8%. In addition, the Percent Effect in the experiment filed under Homo sapiens is -4.8%; in experiment [6], -0.478%; in experiment [7], 18.1%; in experiment [8] it was -3.79%.
For `CNC(=O)c1ccc(CN(C(=O)c2scnc2C)C2CC2)cc1`, the Percent Effect was -5.91% in experiment [1]; -7.69% in [2]; -10.3% in experiment [3]; -0.845% in the experiment with Trypanosoma cruzi; -2.87% in experiment [4]; 3.67% in experiment [5]. Moreover, the Percent Effect in the experiment listed under Homo sapiens is 17.5%; in experiment [6] it was -3.35%; in [7], -6.02%; in experiment [8], -4.57%.
In the case of `COc1cccc2c1OCC(C(=O)N1CCC(N3CCOC3=O)CC1)C2` (stereo not given), the Percent Effect in [1] was -6.75%; in experiment [2] it was 13.5%; in experiment [3], 15.6%; in the experiment with Trypanosoma cruzi, 4.95%; in experiment [4], 10.8%; in experiment [5], 9.59%. In addition, the Percent Effect in the experiment filed under Homo sapiens is 8.78%; in experiment [6], 9.04%; in experiment [7] it was 12.2%; in experiment [8], -5.88%.
As to `Cn1cc(CN2CCCN(C(=O)c3cc[nH]n3)CC2)cn1`, the Percent Effect is -1.81% in experiment [1]; 5.13% in experiment [2]; -4.2% in experiment [3]; 4.22% in the experiment with Trypanosoma cruzi; -0.41% in experiment [4]; -6.57% in experiment [5]. The Percent Effect is 23.7% in the experiment filed under Homo sapiens, 0.478% in [6], 13.2% in [7] and -1.64% in experiment [8].
`Cc1cnn(C2CCCN(C(=O)c3sccc3-n3cnnn3)C2)c1` (stereo not given): the Percent Effect in experiment [1] was -2%; in [2], 7.69%; in experiment [3], -3.12%; in the experiment on Trypanosoma cruzi it was -5.54%; in experiment [4] it was 2.46%; in experiment [5], 7.93%. Moreover, the Percent Effect in the experiment filed under Homo sapiens stood at 33.8%; in experiment [6], 5.26%; in experiment [7], 10.8%; in experiment [8], 3.04%.
For the compound `CNc1cc(C2CCCN2C(=O)c2ccc3oc(=O)n(C)c3c2)ccn1` (stereo not given), the Percent Effect was -1.24% in experiment [1]; 14.7% in experiment [2]; 1.42% in experiment [3]; -3.94% in the experiment with Trypanosoma cruzi; -1.33% in [4]; 11.3% in experiment [5]. In addition, the Percent Effect is -1.54% in the experiment listed under Homo sapiens, 0% in experiment [6], 7.5% in [7] and -22.1% in experiment [8].
